# Out of some 360,000 compounds screened, about 2,100 (0.58%) were called active. This excerpt belongs to a sample that is enriched for actives. Unmarked numbers belong to inactive results. Rule as the data show it: active = inhibition above about 36%; inactive = the rest.
# Molecular target: NEDD8-conjugating enzyme Ubc12 (Homo sapiens) + NEDD8-activating enzyme E1 regulatory subunit (Homo sapiens) (UniProt P61081+Q13564)
# Assay: inhibitors of cullin neddylation, primary screen, biochemical, TR-FRET, uHTS, NAE and Ubc12 (AID 651699)
# Conditions: at 25 µM, stronger effect = higher value
# NEDD8-conjugating enzyme Ubc12 (Homo sapiens) + NEDD8-activating enzyme E1 regulatory subunit (Homo sapiens), sequence (P61081 whole entry, looked up): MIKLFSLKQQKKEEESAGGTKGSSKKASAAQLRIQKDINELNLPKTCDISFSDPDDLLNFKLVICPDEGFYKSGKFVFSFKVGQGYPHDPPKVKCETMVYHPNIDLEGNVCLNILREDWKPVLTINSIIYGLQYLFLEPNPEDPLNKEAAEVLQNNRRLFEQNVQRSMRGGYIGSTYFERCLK
# NEDD8-conjugating enzyme Ubc12 (Homo sapiens) + NEDD8-activating enzyme E1 regulatory subunit (Homo sapiens), sequence (Q13564 whole entry, looked up): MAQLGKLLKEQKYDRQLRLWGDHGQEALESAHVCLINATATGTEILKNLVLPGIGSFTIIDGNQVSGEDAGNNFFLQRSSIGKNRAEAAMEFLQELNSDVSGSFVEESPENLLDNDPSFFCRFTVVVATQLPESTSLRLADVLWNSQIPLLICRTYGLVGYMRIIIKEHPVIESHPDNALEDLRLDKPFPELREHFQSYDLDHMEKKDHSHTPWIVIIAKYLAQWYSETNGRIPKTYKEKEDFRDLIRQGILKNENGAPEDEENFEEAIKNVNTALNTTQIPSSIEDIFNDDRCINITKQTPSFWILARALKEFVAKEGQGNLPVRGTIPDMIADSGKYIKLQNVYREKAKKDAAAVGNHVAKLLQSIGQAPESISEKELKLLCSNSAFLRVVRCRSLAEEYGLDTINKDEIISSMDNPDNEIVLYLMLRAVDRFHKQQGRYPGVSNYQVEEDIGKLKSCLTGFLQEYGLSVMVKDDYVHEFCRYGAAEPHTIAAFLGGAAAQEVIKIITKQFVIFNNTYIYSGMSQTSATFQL
row,SMILES,inhibition
1,CCNC(=O)CN(c1ccc(C)cc1)S(=O)(=O)c1ccc(SC)cc1,-3.17%
2,Cc1ccc(S(=O)(=O)N(Cc2cc3ccccc3[nH]c2=O)CC2CCCO2)cc1 (stereo unspecified),11.6%
3,CNC(=S)NNC(=O)c1oc2nc(-c3ccccc3)cc(-c3ccco3)c2c1N,29.8%
4,CCCCC(=O)N(C)c1c(CC)nc2c(OCc3ccc(Cl)cc3Cl)cccn12,8.51%
5,CCN(CC(=O)Nc1c(F)cccc1F)C(=O)c1ccc(-c2ccccc2)cc1,4.05%
6,OC(COCc1ccco1)CN1CCN(c2ccccc2)CC1 (stereo unspecified),-1.36%
7,CCCCCn1c(=O)c(C(=O)OCC)c(Cl)c2ccccc21,4.01%
8,COc1ccc2nc(C)cc(Nc3cccc(C(=O)O)c3)c2c1,-12.3%
9,Cc1ccc(-n2ncc3c(Nc4cccc(C(=O)O)c4)ncnc32)cc1,38.5% (active)
10,O=C(O)CCc1nc2cc(Cl)ccc2n(Cc2ccccc2)c1=O,9.12%
11,O=C(O)C(F)(F)C(NCc1ccccc1)c1ccccc1 (stereo unspecified),-2.55%
12,CCN(/N=C/c1ccc(N(C)C)cc1)c1nc2ccccc2[nH]1,47.9% (active)
13,CCOc1ccc(NC(=O)CN(C)C(=O)Cc2sc(C)nc2-c2ccc(F)cc2)cc1OCC,-1.44%
14,CC(C)c1cc(C(=O)N/N=C/c2ccoc2)c(O)c(C(C)C)c1,49.1% (active)
15,Cc1ccc(S(=O)(=O)NNC(=O)Nc2cccc3ccccc23)cc1,-0.11%
16,COC(=O)c1noc(C)c1-c1ccnn1C(=O)c1ccc(Cl)cc1,-11.9%
17,N#Cc1ccccc1CN1C(=O)S/C(=C/c2cccn2-c2cccc(C(=O)O)c2)C1=O,-29.6%
18,COc1ccc2[nH]c(=O)c(CN(CC3CCCO3)C(=O)Nc3ccccc3)cc2c1 (stereo unspecified),21.1%
19,COCc1ccc(C(=O)N2CCc3c([nH]c4ccccc34)C2c2ccccn2)s1 (stereo unspecified),-1.93%
20,CC(=O)Nc1nc(C)c(-c2csc(Nc3ccc(S(N)(=O)=O)cc3)n2)s1,77% (active)
21,CCC(C)c1ccc(NC(=S)NCc2ccccn2)cc1 (stereo unspecified),3.21%
22,CS(=O)(=O)Nc1ccc(C2=NN(S(C)(=O)=O)C(c3cccs3)C2)cc1 (stereo unspecified),51.1% (active)
23,CC(=O)NCCc1ccc(S(=O)(=O)Nc2ccc(C)c(S(=O)(=O)N3CCOCC3)c2)cc1,0.16%

row,SMILES,inhibition
1,CCOC(=O)c1cc(C)sc1NC(=O)C1CCC1,-7.86%
2,CCOC(=O)[C@]12CCC=C1N(Cc1ccco1)C(=O)[C@H](CC(=O)NCc1cccc(C(F)(F)F)c1)C2,5.67%
3,COc1ccc(-c2c(C#Cc3ccsc3)c3cc(-c4ccc(CN5CCOCC5)cc4)ccc3n2C)cc1,22.8%
4,Cc1ccc(C(=O)NNC(=O)OC(C)(C)C)c(Cl)c1,-8.95%
5,Cc1cccc(N2CCN(C(=O)CN(C)S(=O)(=O)c3ccc4c(c3)CCC(=O)N4)CC2)c1C,4.09%
6,CCCCN(C=O)c1c(CC)nc2c(OCc3ccccc3C(=O)OC)cccn12,8.99%
7,C=CCn1c(COc2ccc(F)cc2)nnc1SCC(=O)Nc1cccc(S(N)(=O)=O)c1,5.06%
8,Cc1ccc(S(=O)(=O)NCCc2nnc3ccc(SCc4cccnc4)nn23)cc1,-3.01%
9,C[C@H](O)[C@@H]1C(=O)N2CCc3c([nH]c4ccccc34)[C@@H]2C[C@@H]1N(C)C(=O)Nc1ccc(F)cc1,50.2% (active)
10,CC(C)(C)NS(=O)(=O)CC12CCC(CC1=O)C2(C)C (stereo unspecified),4.11%
11,O=C1c2cccc(OCC(=O)N3N=C(c4cccs4)CC3c3ccc(F)cc3)c2CCN1Cc1ccccc1 (stereo unspecified),-25.8%
12,O=C(Nc1cc(-c2nn(CC(=O)N3CCCCC3)c(=O)c3ccccc23)ccc1N1CCOCC1)c1ccc(Cl)cc1,20.1%
13,CCOc1ccc(/C=N\NC(=O)c2c(C)nc3cc(C)ccn23)cc1,2.94%
14,COc1ccc(C2CC(c3cccs3)=NN2C(=O)COC(=O)c2cc3ccccc3cc2O)cc1OC (stereo unspecified),0.97%
15,CN(C)c1ccnc2sc(C(=O)c3ccccc3)c(N)c12,42.8% (active)
16,CCOc1ccc2[nH]c(=O)c(CN(Cc3nnnn3CCc3ccccc3)CC3CCCO3)cc2c1 (stereo unspecified),44% (active)
17,O=C(Nc1ccc(-c2cscn2)cc1)C1CCCN(Cc2ccc(CO)o2)C1 (stereo unspecified),5.08%
18,Cc1cc(C)c2cc(CN(Cc3cccs3)Cc3nnnn3CC3CCCO3)c(=O)[nH]c2c1 (stereo unspecified),-8.71%
19,Cc1ccc(-n2c(SCC(=O)Nc3ncc(Cl)cc3Cl)nc3ccccc32)cc1,3.23%
20,CCOc1ccc(/C=N/NC(=O)C(C)Sc2ccccn2)cc1OCC (stereo unspecified),-5.74%
21,COc1ccc2c(c1)C(C)=CC(C)(C)N2C(=O)Nc1ccccc1,41.3% (active)
22,COc1ccc(C2C(C#N)=C(N)N(c3ncn[nH]3)C3=C2C(=O)CCC3)cc1 (stereo unspecified),-6.24%
23,CCOC(=O)C1CCCN(C(=O)C2CCN(S(=O)(=O)c3ccc(Cl)c(C(F)(F)F)c3)CC2)C1 (stereo unspecified),-19.5%

row,SMILES,inhibition
1,COc1ccc(Cl)cc1NC(=O)CN(C)C(=O)c1cn(-c2ccccc2)nc1-c1cccs1,-140%
2,COc1cc(/C(=C/c2ccccc2)c2ccccc2)c2c(c1)oc1ccccc12,49.4% (active)
3,CCCn1c(=O)c(-c2ccccc2)c(O)c2ccccc21,44.3% (active)
4,COC(=O)c1ccc2nc(-c3ccc(Cl)cc3)c(Cc3cccc(F)c3)n2c1,25.5%
5,COc1ccc(Cl)cc1NC(=O)CN(C)C(=O)c1ccc2n[nH]nc2c1,7.09%
6,Cc1noc(C)c1CCC(=O)O,-7.17%
7,COc1ccc(NC(=O)CCC(=O)N2CCN(S(=O)(=O)c3ccc(C)cc3)CC2)c(OC)c1,2.78%
8,CC(=O)NNC(=O)c1csc(Cc2c(Cl)sc3ccc(Cl)cc23)n1,45.8% (active)
9,Oc1ccc(/C=N/N(Cc2ccccc2)c2ccccc2)cc1,13.8%
10,Cn1c(=O)c(Sc2ccc(Cl)cc2)c(O)c2ccccc21,-5.74%
11,COc1ccc2c(c1OC)C(=O)N(c1ncn[nH]1)C2,39.8% (active)
12,CCN(CC(=O)Nc1c(F)cccc1F)C(=O)c1ccc(-c2ccc(C(C)=O)cc2)o1,71.9% (active)
13,COc1ccccc1N1CCN(C(=O)c2ccc(NC3=NC4CS(=O)(=O)CC4S3)cc2)CC1 (stereo unspecified),0.72%
14,CC(C)c1ccc2oc(=O)cc(CN3CCN(Cc4ccccc4)CC3)c2c1,8.04%
15,Cc1c(C2=CCN(S(=O)(=O)c3ccc(Cl)cc3)CC2)c2ccccc2n1C,-207%
16,CC1(C)C2CC=C(/C=N/NC(=O)C3CC3)C1C2 (stereo unspecified),-0.11%
17,COc1ccc(CN(CC(=O)NC2CCCC2)C(=O)CCC(=O)Nc2cc(C)on2)cc1,6.41%
18,COc1ccc(OC)c(NC(=O)CSc2nc(N)c(-c3ccccc3)c(=O)[nH]2)c1,26.4%
19,Cn1c(N2CCOCC2)c(C=O)c2ccccc21,13.5%
20,COc1ccc(CNC(=O)[C@@H]2CC=C[C@@H]3CCN(C4CC4)C(=O)[C@@H]32)cc1,4.74%
21,C1=C(N2CCOCC2)/C(=C/c2nc3ccccc3[nH]2)CC1,43% (active)
22,CC(C)CC1(C)NC(=O)N(CC(=O)Nc2ccc3c(c2)OCCO3)C1=O (stereo unspecified),-8.52%
23,CCOc1ccc2[nH]c(C(=O)N/N=C/c3cccc(OC)c3OC)cc2c1,45.1% (active)

row,SMILES,inhibition
1,COCCn1nnnc1C(c1cc2ccc(OC)cc2[nH]c1=O)N1CCc2ccccc2C1 (stereo unspecified),-11.9%
2,CS(=O)(=O)c1ccc2nc(NC(=O)c3ccc(Cl)nc3)sc2c1,65.7% (active)
3,CCOC(=O)c1cc(C(=O)Nc2ccc(S(=O)(=O)Nc3ccc(OC)cc3)cc2)nn1C,-1.03%
4,CN(C)c1nc(N)nc(CSc2nnnn2-c2cccc3ccccc23)n1,-6.09%
5,COC(=O)c1sc(-c2ccc(C(C)(C)C)cc2)cc1NC(=O)/C=C/C(=O)O,-17%
6,OCC[C@H]1C[C@H](O)[C@@H](O)[C@]2(Cc3ccccc3CO2)O1,-28.9%
7,COc1ccc(CNC(=O)CN(c2ccc(OC)c(Cl)c2)S(=O)(=O)c2ccc(C)cc2)cc1,8.36%
8,COc1ccc(-c2cc(C(=O)N(C)CC(=O)Nc3ccccc3Cl)c3ccccc3n2)cc1OC,46.6% (active)
9,Cc1ccc(C)c(NC(=O)COC(=O)CSc2ccccc2)c1,4.31%
10,CCOc1ccc2nc(Cl)c(C3CC(c4ccccc4)=NN3C(=O)c3cccs3)cc2c1 (stereo unspecified),-162%
11,COCCNC(=S)N1CCN(C)CC1,2.77%
12,COc1cc(S(=O)(=O)N2CCOCC2)ccc1NC(=O)COc1ccc(N(C)S(=O)(=O)c2ccc(C)cc2)cc1,-8.3%
13,COc1cc2c(cc1NC(=O)COC(=O)/C=C/c1ccccc1)oc1ccccc12,29.1%
14,C=CCC(CC=C)(C(N)=O)c1ccccc1,-5.36%
15,COCCn1c(Cc2cccn2C)nnc1SCC(=O)Nc1nccs1,-1.55%
16,CCOC(=O)c1cn(CC)c2cc(F)c(F)cc2c1=O,6.4%
17,NS(=O)(=O)c1ccc2nc(NC(=O)CS(=O)(=O)c3ccc(F)cc3)sc2c1,1.17%
18,COc1ccc(Nc2ncc(C(=O)N3CCN(c4ccccc4OC)CC3)c3ccccc23)cc1,48.4% (active)
19,COc1ccc(/C=C/C(=O)OCC(=O)N2CCN(S(=O)(=O)c3ccc(C)cc3C)CC2)cc1OC,24.4%
20,O=C(NCc1nnnn1-c1ccc(Cl)cc1)c1ccc2c(c1)OCO2,-5.24%
21,Oc1ccccc1CNc1ncc(Br)cc1Br,-3.76%
22,CCCn1c(C2CCCN2c2nc(-c3ccc(OC)cc3)cs2)nc2ccccc21 (stereo unspecified),-26.8%

# — PubChem BioAssay AID651699 (Sanford-Burnham Center for Chemical Genomics, 2012)
